According to PubChem BioAssay:
Records with an inconclusive call do not appear. Active and inactive are the calls of the source. Unless noted, cut-off not given; nearly all actives show AC50 up to about 30 µM.

Tests used:
[1] = tested on: Aerobactin synthetase IucA (Klebsiella pneumoniae); experiment: IucA aerobactin synthetase inhibitors, biochemical, Tocris library, absorbance (AID 1345561; call rule not given here;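 further: 100% = enzyme without compound and 0% = no enzyme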); details: purified IucA enzyme assay, absorbance (OD) read-out; stronger effect = lower value;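 tested at 8 µM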
[2] = growth inhibition of DIPG glioma cells, dose response, cell-based, SU-DIPG-XVII, MIPE5.0, CellTiter-Glo, qHTS (AID 1347060; cut-off not given, nearly all actives have AC50 up to about 26 µM;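 on AC50: cells exposed to compound for 48 hours before viability readout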); details: SU-DIPG-XVII viability, CellTiter-Glo ATP luminescence
[3] = growth inhibition of DIPG glioma cells, dose response, cell-based, SU-DIPG-XIII, MIPE4.0, CellTiter-Glo, qHTS (AID 1347061; cut-off not given, nearly all actives have AC50 up to about 37 µM;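 further: cells exposed to compound for 48 hours before readout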); details: SU-DIPG-XIII viability, CellTiter-Glo ATP luminescence
[4] = growth inhibition of DIPG glioma cells, dose response, cell-based, JHH-DIPG-1, MIPE4.0, CellTiter-Glo, qHTS (AID 1347062; cut-off not given, nearly all actives have AC50 up to about 27 µM;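 on AC50: cells exposed to compound for two days before readout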); details: JHH-DIPG-1 viability, CellTiter-Glo ATP luminescence
[5] = growth inhibition of DIPG glioma cells, dose response, cell-based, SU-DIPG-IV, MIPE4.0, CellTiter-Glo, qHTS (AID 1347063); details: SU-DIPG-IV viability, CellTiter-Glo ATP luminescence;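 further: compound exposure lasted 48 hours before the viability readout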
[6] = growth inhibition of DIPG glioma cells, dose response, cell-based, SU-DIPG-XIII, MIPE5.0, CellTiter-Glo, qHTS (AID 1347064; cut-off not given, nearly all actives have AC50 up to about 23 µM;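 on AC50: cells exposed to compound for 48 hours before the viability read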); details: SU-DIPG-XIII viability, CellTiter-Glo ATP luminescence
[7] = differential killing of epithelial or mesenchymal cells, primary screen, imaging, PC-3E GFP, TEM4-18 mCherry, co-culture (AID 1345086;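 active means compounds killing one labelled cell type while sparing the other, by normalised counts and ratio limits, not self-fluorescent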;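 on all read-outs here: cells exposed to compound for 72 h before imaging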;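 on red/green cell ratio (normalised): normalised mesenchymal count divided by normalised epithelial count so high means epithelial killing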); details: imaging cell counts, at 1 µM; for red/green cell ratio (normalised): actives lie on both sides, counts scaled to control wells, 1 = unselective
[8] = measured here: epithelial PC-3E GFP cell survival
[9] = measured here: mesenchymal TEM4-18 mCherry cell survival

In the case of `CC(C)NC[C@@H](O)COc1cccc2ccccc12`, the remaining activity [1] is reported as 109% (inactive).

In the case of `Nc1ccc(S(N)(=O)=O)cc1`, the outcome [2] is reported as “inactive”, the outcome [3] is reported as “inactive” and the outcome [4] is reported as “inactive”. The outcome [5] was “inactive” and the outcome [6] was “inactive”.

In the case of `CCC(=O)O[C@]1(C(=O)SCF)[C@H](C)C[C@H]2[C@@H]3C[C@H](F)C4=CC(=O)C=C[C@]4(C)[C@@]3(F)[C@@H](O)C[C@@]21C`, the remaining activity [1] is reported as 125% (inactive), the outcome [2] is reported as “inactive” and the outcome [4] is reported as “inactive”. The outcome [5] was “inactive”.

In the case of `Clc1ccc(C(c2ccccc2Cl)C(Cl)Cl)cc1` (stereo unspecified), the red/green cell ratio (normalised) [7] is reported as 0.98 (inactive), the normalised cell number [7, 8] is reported as 1.11 and the normalised cell number [7, 9] is reported as 1.08. The AC50 [5] was 16.6 µM (active) and the AC50 [6] was 18.6 µM (active).

For `O=c1[nH]c(=O)n([C@H]2C[C@H](O)[C@@H](CO)O2)cc1F`, the AC50 [3] was 13.2 µM (active) and the AC50 [4] was 1.48 µM (active).

With `CN(C)CCC=C1c2ccccc2C=Cc2ccccc21` the red/green cell ratio (normalised) [7] was 1.06 (inactive), the normalised cell number [7, 8] was 1.13 and the normalised cell number [7, 9] was 1.19. For the same compound, the outcome [3] was “inactive” and the outcome [5] was “inactive”.

With `COc1ccc(C(=O)CC(=O)c2ccc(C(C)(C)C)cc2)cc1` the red/green cell ratio (normalised) [7] was 1.31 (inactive), the normalised cell number [7, 8] was 0.9 and the normalised cell number [7, 9] was 1.18. The AC50 [4] was 3.72 µM (active) and the AC50 [5] was 5.26 µM (active).

With `C#C[C@]1(O)CC[C@H]2[C@@H]3CCc4cc(OC)ccc4[C@H]3CC[C@@]21C` the outcome [4] was “inactive”, the outcome [5] was “inactive” and the outcome [6] was “inactive”.

For `C#C[C@]1(O)CC[C@H]2[C@@H]3[C@H](C)CC4=C(CCC(=O)C4)[C@H]3CC[C@@]21C`, the outcome [6] was “inactive”.

In the case of `COc1cnc(NS(=O)(=O)c2ccc(N)cc2)nc1`, the red/green cell ratio (normalised) [7] is reported as 1.15 (inactive), the normalised cell number [7, 8] is reported as 0.87 and the normalised cell number [7, 9] is reported as 0.99. The AC50 [4] was 2.96 µM (active).

In the case of `CO[C@@]12[C@H](COC(N)=O)C3=C(C(=O)C(C)=C(N)C3=O)N1C[C@@H]1N[C@@H]12`, the AC50 [2] is reported as 0.417 µM (active), the AC50 [4] is reported as 16.6 µM (active) and the AC50 [5] is reported as 0.469 µM (active). For the same compound, the AC50 [6] was 7.42 µM (active).

For `CC(=O)O[C@H]1C[C@@H]2CC[C@@H]3[C@H](CC[C@@]4(C)[C@H]3C[C@H]([N+]3(C)CCCCC3)[C@@H]4OC(C)=O)[C@@]2(C)C[C@@H]1N1CCCCC1`, the outcome [2] was “inactive”, the outcome [3] was “inactive” and the outcome [4] was “inactive”. For the same compound, the outcome [5] was “inactive”.

With `Cc1onc(-c2ccccc2Cl)c1C(=O)N[C@@H]1C(=O)N2[C@@H]1SC(C)(C)[C@@H]2C(=O)O` the red/green cell ratio (normalised) [7] was 1.1 (inactive), the normalised cell number [7, 8] was 1.34 and the normalised cell number [7, 9] was 1.48. The outcome [3] was “inactive” and the outcome [5] was “inactive”.

With `CC(=O)O[C@]1(C(C)=O)CC[C@H]2[C@@H]3C=C(Cl)C4=CC(=O)[C@@H]5C[C@@H]5[C@]4(C)[C@H]3CC[C@@]21C` the AC50 [2] was 23.5 µM (active), the AC50 [4] was 23.5 µM (active) and the AC50 [5] was 9.35 µM (active).
